Measured values taken from PubChem BioAssay.
Results filed as inconclusive are left out. Calls of active or inactive are those of the source. Unless noted, no stated cut-off is given here; in the data, active means inhibition above about 80%; inactive means the rest.

Tests used:
[1] = viability loss in pontine glioma line – cell-based, SU-DIPG-XVII, MIPE5.0, CellTiter-Glo, qHTS, dose response (AID 1347060; cut-off not given, nearly all actives have AC50 up to about 26 µM;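 further: cells exposed to compound for 48 hours before viability readout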); conditions: CellTiter-Glo ATP luminescence
[2] = viability loss in pontine glioma line – cell-based, SU-DIPG-XIII, MIPE5.0, CellTiter-Glo, qHTS, dose response (AID 1347064; cut-off not given, nearly all actives have AC50 up to about 23 µM;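 further: cells exposed to compound for 48 hours before the viability read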); conditions: CellTiter-Glo ATP luminescence
[3] = viability loss in pontine glioma line – cell-based, SU-DIPG-XXV, MIPE5.0, CellTiter-Glo, qHTS, dose response (AID 1347065; cut-off not given, nearly all actives have AC50 up to about 26 µM;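 further: cells exposed to compound for 48 hours before ATP readout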); conditions: CellTiter-Glo ATP luminescence
[4] = JHH-DIPG-1 glioma cell viability, MIPE5.0 library, CellTiter-Glo luminescence, qHTS (AID 1347067; cut-off not given, nearly all actives have AC50 up to about 26 µM;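 further: cells exposed to compound for 48 hours before readout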); conditions: JHH-DIPG-1 glioma viability, CellTiter-Glo ATP luminescence
[5] = growth inhibition of DIPG cells – cell-based, MIPE5.0 library, qHTS (AID 1347068; cut-off not given, nearly all actives have IC50 up to about 30 µM;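 further: cells exposed to compound for 48 hours before viability readout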); conditions: SU-DIPG-XXV viability
[6] = viability loss with induced miR-34 in A549 – imaging, A549 dox-inducible miR-34, nuclei and caspase counts, primary screen (AID 1347080;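 active means compounds whose cell count with miR-34 switched on is under 0.7 times the count with it off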); conditions: A549 miR-34 inducible, Hoechst nuclei count, 48 h
[7] = MELAS cybrid and Rieske KO viability enhancers – cell-based, MELAS cybrids, Rieske KO mouse fibroblasts, CellTiter-Glo, primary screen (AID 1508586;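 active means mean z-score across replicates of 1.96 or higher in either the MELAS or the Rieske mutant cell line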;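 further: z relative to plate mean and SD of compound and empty wells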); conditions: low glucose
[8] = growth inhibition, single agent or in combination, cell-based, chromothripsis tumors, cisplatin or BGB combos (AID 1671449); conditions: LFS_MB_P medulloblastoma cells;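 further: cells exposed for 96 hours; 0% = vehicle DMSO and 100% = killing by high DMSO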
[9] = growth inhibition, single agent and combos, cell-based, chromothripsis tumors, cisplatin or BGB combos (AID 1671450); conditions: HDN33 neuroblastoma cells, stronger effect = higher value;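 further: cells exposed to compound for four days; 0% = vehicle DMSO and 100% = cell killing by high DMSO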
[10] = growth inhibition, single agents and combos, ICB984, cell-based, cisplatin or BGB combos, synergistic combos for chromothripsis tumors (AID 1671451; call rule not given here;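 further: cells exposed for 96 hours before readout; 0% = vehicle DMSO and 100% = killing by high DMSO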); conditions: ICB984 medulloblastoma cells, drug combinations, stronger effect = higher value
[11] = growth inhibition, single agents and combos, LFS_MB_1R, cell-based, cisplatin or BGB combos, synergistic combos for chromothripsis tumors (AID 1671452); conditions: LFS_MB_1R medulloblastoma cells, stronger effect = higher value;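 further: cells exposed for 96 hours before readout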
[12] = growth inhibition, single agents and combos, HTB85, cell-based, BGB or cisplatin IC20 combos, synergistic combos for chromothripsis tumors (AID 1671453); conditions: HTB85 osteosarcoma cells, drug combinations, stronger effect = higher value;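 further: cells exposed for 96 hours before readout; 0% = vehicle DMSO and 100% = high DMSO killing control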
[13] = growth inhibition, single agents and combos, CRL2098, cell-based, BGB or cisplatin IC20 combos, synergistic combos for chromothripsis tumors (AID 1671454); conditions: CRL2098 osteosarcoma cells, drug combinations, stronger effect = higher value;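 further: cells exposed for 96 h before readout; 0% = vehicle DMSO and 100% = killing by high DMSO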
[14] = growth inhibition, single agents and combos, HD-MB03, cell-based, BGB or cisplatin IC20 combos, synergistic combos for chromothripsis tumors (AID 1671455; in the data active means inhibition above about 83%;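 further: 0% = vehicle DMSO and 100% = high DMSO as cytotoxic control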); conditions: HD-MB03 medulloblastoma cells, stronger effect = higher value
[15] = growth inhibition, single agents and combos, UWB1.289, cell-based, BGB or cisplatin combos, synergistic combos for chromothripsis tumors (AID 1671456); conditions: UWB1.289 ovarian carcinoma cells, stronger effect = higher value;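 further: cells exposed to compound for four days; 0% = vehicle DMSO and 100% = killing by high DMSO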
[16] = growth inhibition, MDA-MB-436, cell-based, BGB or cisplatin combos, synergistic combos for chromothripsis tumors (AID 1671458; call rule not given here;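 further: cells exposed for 96 hours; 0% = vehicle DMSO and 100% = killing by high DMSO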); conditions: MDA-MB-436 breast carcinoma growth inhibition, drug combinations, stronger effect = higher value
[17] = BT084 cell growth, single and combined drugs, ICGC_MB145, cisplatin and BGB IC40 combos (AID 1671461); conditions: BT084 medulloblastoma cells, drug combinations, stronger effect = higher value;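 further: cells exposed to drugs for 96 hours; 0% = vehicle DMSO and 100% = high DMSO full killing control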
[18] = RCMB18 cell growth, single agent and combined, cisplatin and BGB IC40 combos (AID 1671462); conditions: RCMB18 medulloblastoma cells, stronger effect = higher value;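 further: cells exposed to compound for four days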
[19] = CRL1545 cell growth, single agent and combined, cisplatin and BGB IC20 combos (AID 1671464); conditions: CRL1545 osteosarcoma cells, stronger effect = higher value;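 further: cells exposed to compound for 96 hours before readout; 0% = vehicle DMSO and 100% = high DMSO killing control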
[20] = measured here: combination with BGB IC40, at 0.05 µM
[21] = measured here: with BGB IC20 combination, at 0.5 µM
[22] = measured here: with cisplatin IC20 combination, at 0.5 µM
[23] = measured here: combination with cisplatin, at 0.5 µM

CC(=O)Nc1ccc(C(=O)Nc2ccccc2N)cc1
AC50 [1]: 13.2 µM (active)
AC50 [2]: 9.34 µM (active)
AC50 [3]: 9.34 µM (active)
AC50 [4]: 10.5 µM (active)
IC50 [5]: 10.5 µM (active)
fold change ([6]; stronger effect = lower value, cell number ratio, induced over uninduced): 0.986 (inactive)
fold change ([6]; measured here: relative caspase fold change +Dox/-Dox): 1.15
cell count ([6]; measured here: total cells with miR-34 induction, stronger effect = lower value): 4760
cell count ([6]; measured here: total cells without miR-34 induction): 4820
z-score ([7]; MELAS cybrid survival, CellTiter-Glo 48 h, stronger effect = higher value): -0.168 (inactive)
z-score ([7]; Rieske KO mouse fibroblast survival, CellTiter-Glo 72 h): -0.712
inhibition ([8]; at 0.5 µM, stronger effect = higher value): 88.2% (active)
inhibition ([8]; measured here: combination with BGB IC20, at 0.005 µM): -32.9%
inhibition ([8]; measured here: combination with BGB IC40, at 0.005 µM): 90.3%
inhibition [8, 20]: -22.7%
inhibition ([8]; measured here: combination with cisplatin, at 0.5 µM, stronger effect = higher value): 113%
inhibition ([8]; measured here: combination with cisplatin, at 5 µM, stronger effect = higher value): 85.2%
inhibition ([9]; BGB combo, at 5 µM): 47.2%
inhibition ([9]; at 0.5 µM): 8.49% (inactive)
inhibition ([9]; cisplatin combo, at 5 µM): 53.7%
inhibition [9, 21]: 4.99%
inhibition [9, 22]: 18.6%
inhibition ([9]; single agent, at 5 µM): 41.8%
inhibition ([10]; BGB IC20 combo, at 0.005 µM): -11.5%
inhibition ([10]; BGB IC40 combo, at 0.005 µM): -4.35%
inhibition ([10]; BGB IC40 combo, at 0.05 µM): 23.2%
inhibition ([10]; at 0.5 µM): -24.7% (inactive)
inhibition ([10]; cisplatin combo, at 0.05 µM): 19.5%
inhibition ([10]; cisplatin combo, at 0.5 µM): -38.2%
inhibition ([10]; cisplatin combo, at 5 µM): -5.64%
inhibition ([10]; measured here: 5 uM single agent, at 5 µM): -13.9%
inhibition ([11]; at 0.5 µM): -13.9% (inactive)
inhibition [11, 20]: -36.6%
inhibition [11, 23]: -17.4%
inhibition ([11]; measured here: combination with cisplatin, at 5 µM): 75.4%
inhibition ([12]; at 0.5 µM): 3.06% (inactive)
inhibition ([12]; measured here: with BGB IC20, at 0.5 µM): 23.1%
inhibition ([12]; measured here: with BGB IC20, at 5 µM): 53.4%
inhibition ([12]; measured here: with cisplatin IC20, at 0.5 µM): -11.1%
inhibition ([12]; measured here: with cisplatin IC20, at 5 µM): 56.6%
inhibition ([12]; single agent, at 5 µM): 37.1%
inhibition ([13]; at 0.5 µM): -31.5% (inactive)
inhibition ([13]; measured here: combination with BGB at IC20, at 0.5 µM): -48.1%
inhibition ([13]; measured here: combination with cisplatin at IC20, at 0.5 µM): -8.49%
inhibition ([14]; at 0.5 µM): -2.82% (inactive)
inhibition ([14]; measured here: combo with BGB at IC20, at 0.5 µM): -7.4%
inhibition ([14]; measured here: combo with cisplatin at IC20, at 0.5 µM): -4.11%
inhibition ([15]; at 0.5 µM): 0.73% (inactive)
inhibition ([15]; measured here: inhibition with BGB combination, at 0.05 µM): -12.2%
inhibition ([15]; measured here: inhibition with cisplatin combination, at 0.05 µM): -6.67%
inhibition ([16]; at 0.5 µM): -2.64% (inactive)
inhibition ([16]; measured here: BGB combination, at 0.5 µM): 6.02%
inhibition ([16]; measured here: BGB combination, at 5 µM): 12.4%
inhibition ([16]; measured here: cisplatin combination, at 0.5 µM): -26.9%
inhibition ([16]; measured here: cisplatin combination, at 5 µM): 14.4%
inhibition ([17]; at 0.5 µM): 25.3% (inactive)
inhibition ([17]; cisplatin combination, at 0.5 µM): 14.2%
inhibition ([17]; cisplatin combination, at 5 µM): 63.9%
inhibition ([17]; measured here: BGB IC40 combination 0.05 uM, at 0.05 µM): -33.4%
inhibition ([17]; single agent, at 5 µM): 40.7%
inhibition ([18]; at 0.5 µM): 16.2% (inactive)
inhibition ([18]; cisplatin combo, at 5 µM): 82.6%
inhibition ([18]; measured here: BGB IC40 combination, at 0.05 µM): -4.7%
inhibition [18, 23]: 20.8%
inhibition ([18]; single agent, at 5 µM): 47.6%
inhibition ([19]; at 0.5 µM): 35.2% (inactive)
inhibition [19, 21]: 11.6%
inhibition [19, 22]: 46.2%
inhibition ([19]; single agent, at 0.05 µM): -7.31%
inhibition ([19]; single agent, at 5 µM): 44%
